Only a selection was taken, and hits are over-represented in it overall.
KDM5B inhibitor: blocks human KDM5B histone demethylase activity; Q9UGL1; KDM5B demethylase, FDH-coupled NADH fluorescence (FDH is formaldehyde dehydrogenase); Potency, µM (top dose mostly 57.7 µM), hits mostly inhibitors; hit rate 2.6% among 220,000; AID 1347165; active means well fitted inhibition curve with a large enough effect; further: nearly all actives have a fitted effect of over 70% in size
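Here, H3K4me3 peptide (12.5 µM in substrate mix) is demethylated by KDM5BΔAP, 200 nM final, after 10 min compound exposure. Formaldehyde product is coupled through FDH (0.25 U/mL in mix) to NADH fluorescence; 30-min ΔRFU feeds dose-response curves.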
Each line names hits and unclear results; the compound was inactive in the other large screens.

COc1cccc(C2CCCN2Cc2cc(=O)oc3cc(OC)ccc23)c1 (stereo unspecified)	none
Nc1nc(N)nc(SCc2cccc(C(F)(F)F)c2)n1	none
C/C=C/C=C/C(=O)N1CCN(CC(F)(F)F)CC1	none
COc1ccc(CC(=O)N2CCc3nc(C(C)C)nc(-c4ccc(OC)cc4)c3CC2)cc1	none
CCOc1ccc(C(=O)NC2CCN(c3cc(-c4ccc(OC)cc4)[nH]n3)CC2)cc1OCC	none
Clc1ccc(N/N=C/c2c(Cl)cccc2Cl)cc1Cl	none
O=C(Cc1ccc2c(c1)OCO2)N1CCNc2cnc(Nc3cccc(C(F)(F)F)c3)nc2C1	KDM5B inhibitor 14.1µM
O=C(NCC1CCCCC1)c1noc(-c2ccc[nH]c2=O)n1	none
COC(=O)c1sccc1NC(=O)N1CCCC1c1noc(COc2ccc(F)cc2)n1 (stereo unspecified)	KDM5B inhibitor 32µM
O=C(N[C@H]1C[C@H]2C(=O)Nc3ccc(-c4cccs4)cc3C(=O)N2C1)c1ccccc1	KDM5B inhibitor 31.6µM
Cc1cn2nc(C(=O)NC(C)CCc3ccccc3)cc2c(N2CCCC2)n1 (stereo unspecified)	none
N#Cc1ccc(C(=O)N2Cc3[nH]cnc3C[C@H]2c2nc(-c3ccc4c(c3)OCO4)no2)cc1	none
COc1ccc(NC2=N[C@H]3[C@@H](O)[C@H](O)C[C@H](C(=O)NCc4ccccc4OC)[C@H]3S2)cc1	none
N#CC1CCN(C(=O)c2nc(-c3ccc(Cl)cc3Cl)c3ccccn23)CC1	KDM5B inhibitor 28µM
COc1ccc(NC(=O)N2CCN(S(=O)(=O)c3cc4c(cc3Cl)NC(=O)C(C)O4)CC2)cc1 (stereo unspecified)	none
CC(C)S(=O)(=O)N1CCC(Nc2cccnc2)C1 (stereo unspecified)	KDM5B inhibitor 8.9µM
CC(C)C[C@@H]1N[C@H](C(=O)N2CCN(C)CC2)Cc2c[nH]c3cccc1c23	KDM5B inhibitor 31.6µM
CC(=O)Nc1ccc(CN2CCCCC23Cc2ccccc2CN(C(=O)C(C)C)C3)cc1 (stereo unspecified)	none
COc1ccc(C(CNC(=O)CN2CCN(C)CC2)c2c[nH]c3ccccc23)cc1 (stereo unspecified)	none
Cc1ccccc1NC(=O)c1nc(S(C)(=O)=O)ncc1N(Cc1ccco1)Cc1ccco1	none
C#CCNC(=O)c1ccc2nccn2c1	KDM5B inhibitor 141µM
Fc1cc(F)cc(Cc2nc3nccc(-c4ccncc4)n3n2)c1	none
O=C(O)c1cc(NCc2ccc(-c3ccccc3)cc2)ccc1N1CCOCC1	none
COc1ccc(C(=O)N2CCC3(CC2)NCCc2c3[nH]c3ccccc23)c(OC)c1	none
N#Cc1ccccc1-c1ccc(C(=O)O)o1	none
Cc1ccc(NC(=O)c2cnc(N3CCCCC3)c3ccccc23)c(C)c1	none
COc1cc(C(C)NC(=O)c2c(C)noc2C)cc(OC)c1OC (stereo unspecified)	none
CC(Sc1ncnc2ccccc12)C(=O)Nc1ccc(Cl)cc1Cl (stereo unspecified)	none
Cc1noc(-c2ccccc2Cl)c1C(=O)NCCc1cccs1	none
CCc1nccn1S(=O)(=O)c1cc(C)c(C)cc1OC	none
CC(C)CC(=O)Nc1nonc1-c1ccc(Br)cc1	none
CCc1noc(-c2ccn3c(CNC(=O)c4cc(Cl)ccc4OC)nnc3c2)n1	none
CNc1oc(-c2cccc(C)c2)nc1S(=O)(=O)c1ccccc1	none
c1ccc2oc(-c3ccnc4nc(C5CCC5)nn34)cc2c1	KDM5B inhibitor 11µM
CC(C)c1ccc(Nc2c(-c3ccc(N(C)C)cc3)nc3cnccn23)cc1	none
CCOC(=O)C(NC(=O)c1ccccc1)C(C)C (stereo unspecified)	none
COc1cc(-c2onc(C)c2C(=O)NCCc2cccs2)cc(OC)c1OC	KDM5B inhibitor 22µM
Cc1cn2nc(C(=O)NCc3ccc(F)cc3F)cc2c(N2CCCC2)n1	none
O=C(NCCc1ccccc1F)c1nc2sccn2c1Br	none
NS(=O)(=O)c1ccc(C(=O)NC(Cc2ccncc2)C2CC(O)C2)cc1 (stereo unspecified)	none
CCCN1C(=O)Cc2cc(C(=O)NC(C)c3ccc(OCC)cc3)ccc21 (stereo unspecified)	none
CN(C)c1cc(=O)c2ccnc(-c3cccc(CO)c3)c2o1	none
COc1cccc(CC(=O)N2CCCn3nc(C)c(-c4cccnc4N4CCOCC4)c32)c1	none
O=C(N[C@H](Cc1ccncc1)C1CC(O)C1)c1ccc(CO)o1 (stereo partly specified)	none
COc1ncccc1-c1cc(C(=O)N2CCOCC2)c2c(c1)ncn2C	none
CCOc1cc(=O)n2c(c1C(=O)Nc1cc(C)ccc1F)CCCC2	none
O=C1OC[C@@H]2CCN(Cc3ccc(Cl)cc3)Cc3ccc(F)cc3N12	none
CC(=O)N1CCN([C@H]2[C@@H]3OC[C@@H](O3)[C@@H](NCc3ccccc3O)[C@@H]2O)CC1	none
CN1CC2(CCN(Cc3cccn3C)CC2)CC1C(=O)N1CCOCC1 (stereo unspecified)	KDM5B inhibitor 16µM
O=C(NC(C1CC1)C1CC1)c1cccc(Cl)c1	none
CCCNc1c(NC(=O)c2cc(Cl)ccc2OC)c(=O)oc2ccccc12	none
O=C(Cc1c[nH]c2ncc(-c3cccnc3)cc12)Nc1ccc(F)cc1	none
COCCN1C(=O)[C@@H]2C[C@@H](CN2Cc2ccc3ccccc3n2)Oc2ccccc21	KDM5B inhibitor 32µM
Oc1ccccc1Oc1ccc2nnc(-c3ccc(Br)cc3)n2n1	none
COc1ccc(-c2nccn3cc(C(=O)NCCN4CCCCC4)nc23)cc1	KDM5B inhibitor 20µM
Cn1ncc2c(C(=O)NC3CC3)cc(-c3cc(Cl)cc(Cl)c3)nc21	none
COc1ccccc1CC(=O)N1CCCc2ncc(C(=O)N(C)Cc3ccccc3)cc21	none
CN1CC2(CCN(C(=O)c3ccc4ccccc4n3)CC2)CC1C(=O)N1CCOCC1 (stereo unspecified)	none
CCOc1cc2ccccc2cc1C(=O)N1CCN(CC(=O)Nc2ccccc2Cl)CC1	none
COc1ccc(S(=O)(=O)N2C[C@@H]3C[C@H](C2)c2ccc(-c4ccc(OC(F)(F)F)cc4)c(=O)n2C3)cc1	KDM5B inhibitor 28µM
COCCNC(=O)c1cc(C2CC2)nc2c1c(C1CCCNC1)nn2C (stereo unspecified)	KDM5B inhibitor 89.1µM
CCOC(=O)C(C(C)=O)C(c1ccccc1)C(C(C)=O)C(=O)OCC (stereo unspecified)	none
FC(F)(F)c1cccc(/C=N/Nc2ccc(Cl)cc2)c1	none
O=C1COc2ccc(-c3cc(F)cc(F)c3)nc2CN1Cc1ccccc1F	none
Cc1cn2nc(C(=O)NCc3ccc(C(F)(F)F)cc3)cc2c(N2CCCC2)n1	KDM5B inhibitor 28µM
Cc1ccc(NC(=O)c2cc(=O)c3ccc(C)c(C)c3o2)cc1Cl	none
Cc1cnc2c(S(=O)(=O)N(C)CC(=O)Nc3cccc(C)c3C)cccc2c1	none
Cc1ccc(NC(=O)CSc2nc(CN(C)C)nc3ccccc23)c(C)c1	none
O=C(NCC1CC1)c1noc(-c2ccccc2F)n1	KDM5B inhibitor 20µM
Cc1ccc(Cn2c(CN3CCC(C(=O)NCc4cccnc4)CC3)cc3ccccc32)cc1	none
NCC(=O)N1Cc2ccccc2CC2(CCCCN2CC2CCCC2)C1 (stereo unspecified)	none
COc1ccc(S(=O)(=O)Nc2ccc(NC(C)=O)cc2)cc1NC(C)=O	none
CCCCCOc1ccc(/C=C2\Cc3ccccc3C2=O)cc1	none
CCc1c(C(=O)Nc2ccccc2C#N)csc1C	none
C[S+](=O)([O-])N1CC2(Cc3ccccc31)CN(C(=O)c1ccccc1F)C2	none
CSc1ccc(-c2ccc3c(c2)C(=O)N2CC[C@H](NC(=O)c4cccs4)[C@H]2C(=O)N3)cc1	KDM5B inhibitor 25µM
CCC1Oc2ccc(NC(=O)COc3ccccc3)cc2CN(Cc2ccccc2Cl)C1=O (stereo unspecified)	none
CN(C)CCNC(=O)c1cc2cn(C3CC3)cc2s1	KDM5B inhibitor 13µM
O=C1[C@@H]2C[C@@H](CN2Cc2ccc(F)c(F)c2)Oc2ccccc2N1Cc1ccccn1	none
Cc1ccccc1-n1c(C)c(C)c2c1ncn1nc(-c3cccnc3)nc21	none
CSc1cccc(NC(=O)CCc2ncc(-c3ccccc3F)o2)c1	none
